Reference: PubChem BioAssay AID651744 (Broad Institute, 2012)
Among all 5,600 compounds or so, about 3,100 (55%) were called active. Roughly 3% stayed inconclusive and do not appear here.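 The calls were made as follows: active = mean loss of cell viability signal at or above a set limit, and enough replicates individually reaching it; inconclusive = meets only the mean limit or only the replicate share; inactive = meets neither condition.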 So high a share suggests a set chosen from earlier hits. The list is a sample of the results.

Test: viability loss of mouse 3T3 cells – cell-based, cherry-pick, single point, set 2, cytotoxicity control, confirmation (AID 651744);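 also: 0% = median of neutral control wells and 100% = median of positive control wells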
Details: NIH/3T3 viability, CellTiter-Glo ATP luminescence, 90 h; at 24.9 µM; stronger effect = higher value

Row | Structure (SMILES) | inhibition
1 | CC(C)NC(=O)Nc1ccc2c(c1)C(=O)N([C@@H](C)CO)C[C@H](C)[C@H](CN(C)S(=O)(=O)c1ccc(Cl)cc1)OCCCC[C@H](C)O2 | 14% (inactive)
2 | Cc1ccc(S(=O)(=O)N(C)C[C@@H]2OCCCC[C@@H](C)Oc3ccc(NS(=O)(=O)c4ccc(F)cc4)cc3C(=O)N([C@H](C)CO)C[C@H]2C)cc1 | -22.2% (inactive)
3 | C[C@H](O)C#Cc1ccc([C@H]2[C@H]3CN(S(=O)(=O)Cc4ccccc4)CCCCN3[C@H]2CO)cc1 | 30.3% (active)
4 | COc1ccc(-c2ccc([C@H]3[C@H]4CN(C(=O)c5ccc6c(c5)OCO6)CCCCN4[C@H]3CO)cc2)cc1 | 67.5% (active)
5 | C[C@H](CO)N1C[C@H](C)[C@H](CN(C)Cc2ccc(-c3ccccc3)cc2)Oc2ccc(NC(=O)Nc3ccc(F)cc3)cc2CC1=O | 103% (active)
6 | COCC#Cc1ccc([C@@H]2[C@H](CO)N3CCCCN(C(=O)CN(C)C)C[C@@H]23)cc1 | -6.74% (inactive)
7 | CCC(=O)N1CC[C@@H]2[C@@H](CO)N(C)c3ccc(-c4ccc(F)cc4)cc3[C@@H]21 | 12.2% (inactive)
8 | C[C@@H]1CCCCO[C@@H](CN(C)S(=O)(=O)c2ccc(Cl)cc2)[C@H](C)CN([C@@H](C)CO)C(=O)c2cc(NC(=O)Cc3ccccc3)ccc2O1 | 12.4% (inactive)
9 | C[C@@H]1CN([C@@H](C)CO)S(=O)(=O)c2ccc(-c3cccc(F)c3)cc2O[C@@H]1CN(C)S(=O)(=O)c1ccccc1 | 57.2% (active)
10 | O=C(C[C@@H]1C[C@H]2c3cc(NC(=O)C4CCC4)ccc3O[C@H]2[C@@H](CO)O1)NCc1ccc2c(c1)OCO2 | -13.1% (inactive)
11 | Cc1ccc(S(=O)(=O)N(C)C[C@@H]2Oc3ncc(-c4cc5ccccc5o4)cc3C(=O)N([C@H](C)CO)C[C@@H]2C)cc1 | 14.8% (inactive)
12 | C[C@@H]1CN([C@@H](C)CO)C(=O)Cc2cc(NC(=O)C3CCCCC3)ccc2O[C@@H]1CN(C)Cc1ccc(C(=O)Nc2ccccc2N)cc1 | 59.4% (active)
13 | COc1ccc(S(=O)(=O)Nc2ccc3c(c2)C(=O)N([C@@H](C)CO)C[C@H](C)[C@@H](CN(C)Cc2ccc(C(F)(F)F)cc2)O3)cc1 | 5.53% (inactive)
14 | O=C(C[C@H]1CC[C@@H]2[C@H](COC[C@H](O)CN2Cc2ccc(Oc3ccccc3)cc2)O1)N1CCN(c2ccccc2)CC1 | 104% (active)
15 | C[C@@H]1CCCCO[C@H](CN(C)C(=O)NC2CCCCC2)[C@H](C)CN([C@H](C)CO)C(=O)c2cc(NS(=O)(=O)c3ccc(Cl)cc3)ccc2O1 | -1.41% (inactive)
16 | CC(C)CC#Cc1cnc2c(c1)C(=O)N([C@@H](C)CO)C[C@@H](C)[C@H](CN(C)C(=O)Cc1ccncc1)O2 | 36.6% (active)
17 | COc1cccc(S(=O)(=O)N2CCCCN3[C@H](CO)[C@H](c4ccc(C#CC5CC5)cc4)[C@H]3C2)c1 | 104% (active)
18 | Cc1ccccc1-c1ccc([C@@H]2[C@H](CO)N3CCCCN(S(=O)(=O)c4ccc(F)cc4)C[C@@H]23)cc1 | 102% (active)
19 | O=C(C1CCC1)N1CCCCN2[C@H](CO)[C@H](c3ccc(-c4ccncc4)cc3)[C@@H]2C1 | -9.25% (inactive)

Row | Structure (SMILES) | inhibition
20 | C[C@H](CO)N1C[C@H](C)[C@@H](CN(C)Cc2ccc(C(F)(F)F)cc2)OCCCC[C@H](C)Oc2ccc(NC(=O)C3CCCCC3)cc2C1=O | 22.4% (inactive)
21 | N#C[C@@H]1[C@@H](c2ccc(C#Cc3cccc(F)c3)cc2)[C@@H](CO)N1C(=O)C1CCC1 | 22.8% (inactive)
22 | O=C(Nc1cccc(F)c1)N1CCCCN2[C@H](CO)[C@H](c3ccc(C#CC4CC4)cc3)[C@@H]2C1 | 22.3% (inactive)
23 | Cc1cccc(-c2ccc([C@@H]3[C@H](CO)N4CCCCN(C(=O)c5ccc6c(c5)OCO6)C[C@@H]34)cc2)c1 | 105% (active)
24 | C[C@H](CO)N1C[C@H](C)[C@@H](CN(C)S(=O)(=O)c2ccccc2)Oc2ncc(C#Cc3ccccc3F)cc2C1=O | 69.9% (active)
25 | C[C@@H]1CN([C@H](C)CO)C(=O)c2cc(/C=C/c3ccccc3)cnc2O[C@@H]1CN(C)Cc1ccncc1 | 26.2% (active)
26 | COc1ccc(-c2ccc3c(c2)[C@@H]2[C@@H](CCN2C(=O)Cc2ccccn2)[C@H](CO)N3C)cc1 | 9.06% (inactive)
27 | C[C@H]1CN([C@@H](C)CO)C(=O)c2ccccc2-c2ccccc2CO[C@@H]1CN(C)S(=O)(=O)c1ccc(C(F)(F)F)cc1 | 9.87% (inactive)
28 | CNC[C@H]1OCCCC[C@@H](C)Oc2ccc(NS(C)(=O)=O)cc2C(=O)N([C@H](C)CO)C[C@H]1C | -29.3% (inactive)
29 | COc1ccccc1C#Cc1ccc([C@@H]2[C@H](CO)N3CCCCN(C(=O)C4CC4)C[C@@H]23)cc1 | 100% (active)
30 | C/C=C/c1ccc([C@H]2[C@H]3CN(S(=O)(=O)c4ccccc4)CCCCN3[C@H]2CO)cc1 | 87.7% (active)
31 | O=C(Nc1ccc(Cl)cc1)N[C@@H]1CC[C@@H](CCNC(=O)c2ccccc2F)O[C@H]1CO | 4.33% (inactive)
32 | Cc1noc(C)c1S(=O)(=O)Nc1ccc2c(c1)C(=O)N([C@@H](C)CO)C[C@H](C)[C@@H](CN(C)C(=O)Nc1cccc3ccccc13)OCCCC[C@H](C)O2 | 13.2% (inactive)
33 | C[C@H](CO)N1C[C@H](C)[C@H](CN(C)C(=O)Nc2ccc3c(c2)OCO3)Oc2ncc(C#Cc3cccc(F)c3)cc2C1=O | 103% (active)
34 | C[C@@H]1CCCCO[C@@H](CN(C)CC2CC2)[C@H](C)CN([C@H](C)CO)C(=O)c2cc(NC(=O)C3CCCCC3)ccc2O1 | -28.9% (inactive)
35 | C[C@@H]1CN([C@H](C)CO)C(=O)CCCn2nncc2CO[C@@H]1CN(C)Cc1ccc(C(=O)Nc2ccccc2N)cc1 | 9.3% (inactive)
36 | C[C@@H]1CN([C@@H](C)CO)S(=O)(=O)c2ccc(C#Cc3ccc(F)cc3)cc2O[C@H]1CN(C)C(=O)c1ccccn1 | 92.1% (active)
37 | COc1ccc(NC(=O)Nc2ccc3c(c2)C(=O)N([C@H](C)CO)C[C@@H](C)[C@H](CN(C)Cc2ccc(Cl)c(Cl)c2)OCCCC[C@@H](C)O3)cc1 | -0.512% (inactive)
38 | CC(=O)N1[C@H](CNC(=O)C2CC2)[C@@H](c2ccc(-c3cccc(F)c3)cc2)[C@@H]1CO | 13% (inactive)

Row | Structure (SMILES) | inhibition
39 | C[C@H](CO)N1C[C@H](C)[C@@H](CN(C)C(=O)Nc2cc(F)ccc2F)Oc2cc(C#CC3CC3)ccc2S1(=O)=O | 55.6% (active)
40 | CN1C(=O)c2cc(NC(=O)c3cnccn3)ccc2OC[C@@H]2O[C@@H](CC(=O)N[C@H]3CCN(Cc4ccccc4)C3)CC[C@H]21 | -12.6% (inactive)
41 | C[C@H]1CN([C@@H](C)CO)C(=O)Cc2cc(NC(=O)Cc3cn(C)c4ccccc34)ccc2O[C@@H]1CN(C)Cc1ccccc1 | 18.1% (inactive)
42 | Cc1ccc(S(=O)(=O)Nc2ccc3c(c2)C(=O)N([C@H](C)CO)C[C@H](C)[C@H](CN(C)Cc2ccc(Cl)c(Cl)c2)O3)cc1 | 104% (active)
43 | C[C@@H]1CN([C@@H](C)CO)S(=O)(=O)c2ccc(-c3ccncc3)cc2O[C@@H]1CN(C)C(=O)Nc1ccc(F)cc1 | 21.8% (inactive)
44 | C[C@@H]1CN([C@@H](C)CO)S(=O)(=O)c2ccc(/C=C/c3ccccc3)cc2O[C@H]1CN(C)Cc1ccccc1 | 72.5% (active)
45 | O=C(c1ccccc1F)N1C[C@H]2[C@@H](c3ccccc31)[C@@H](CO)N2C(=O)c1ccc(F)cc1 | 9.61% (inactive)
46 | C[C@@H]1CN([C@H](C)CO)C(=O)c2cc(NS(C)(=O)=O)ccc2O[C@@H](C)CCCCO[C@H]1CN(C)S(=O)(=O)c1cn(C)cn1 | -25.6% (inactive)
47 | CC(C)CC#Cc1ccc2c(c1)O[C@H](CN(C)S(=O)(=O)c1cccc(F)c1)[C@@H](C)CN([C@@H](C)CO)S2(=O)=O | 105% (active)
48 | C[C@@H]1CN([C@H](C)CO)C(=O)c2cc(NS(=O)(=O)c3cccs3)ccc2O[C@@H](C)CCCCO[C@@H]1CN(C)S(=O)(=O)c1ccc(Cl)cc1 | 2.36% (inactive)
49 | C[C@H](CO)N1C[C@H](C)[C@@H](CN(C)C(=O)C2CCCCC2)Oc2cc(-c3ccccc3)ccc2S1(=O)=O | 33.8% (active)
50 | COc1ccc(C#Cc2ccc([C@@H]3[C@@H](CO)N4CCCCN(C(=O)c5ccncc5)C[C@@H]34)cc2)cc1 | 97.5% (active)
51 | C[C@H]1CN([C@@H](C)CO)C(=O)CCCn2cc(nn2)CO[C@H]1CN(C)C(=O)c1ccccc1 | 7.66% (inactive)
52 | COc1ccc(S(=O)(=O)N2CCCCN3[C@H](CO)[C@@H](c4ccc(C#CC(C)C)cc4)[C@H]3C2)cc1 | 105% (active)
53 | C[C@H](CO)N1C[C@H](C)[C@H](CN(C)C(=O)Nc2cccc3ccccc23)Oc2ncc(C#Cc3ccccc3)cc2C1=O | 105% (active)
54 | N#C[C@@H]1[C@H](c2ccc(C#Cc3cccc(F)c3)cc2)[C@@H](CO)N1C(=O)C1CCCC1 | 105% (active)
55 | C[C@@H]1CN([C@H](C)CO)S(=O)(=O)c2ccc(C#C[C@@H](C)O)cc2O[C@@H]1CN(C)Cc1ccc(-c2ccccc2)cc1 | 105% (active)
56 | COc1ccc(S(=O)(=O)N(C)C[C@H]2Oc3c(NC(=O)Nc4cccc5ccccc45)cccc3C(=O)N([C@@H](C)CO)C[C@H]2C)cc1 | 26.1% (inactive)
